# High-throughput results as filed in PubChem.
# The entries come from a sample that favours hits as a whole.
# IDE exosite FP: insulin-degrading enzyme (human) exo-site inhibition. 6.3% of 17,000 active. z-score at 20 µM. AID 1259349. P14735. purified IDE, FL-6b probe fluorescence polarization; hits give low values;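 active = z-score of -3 or lower, meaning strong loss of probe binding signal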;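 note: His-tagged human IDE residues 42-1019 made in E. coli with 30 nM FL-6b probe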
# * hit, by the source's call.
SMILES,IDE exosite FP
N#C[C@@H]1N[C@@H](CO)[C@H]1c1ccc(C#CC2CCCCC2)cc1,1.59
CCC(=O)N1[C@H](CO)[C@H](c2ccc(-c3ccccc3OC)cc2)[C@@H]1CNC(C)=O,-15*
OC[C@H]1[C@H](c2ccccc2)C2(CN(Cc3cccnc3)C2)N1Cc1ccncc1,0.582
COc1ccc(C#Cc2ccc3c(c2)[C@@H]2[C@@H](CCN2C(=O)C2CCOCC2)[C@@H](CO)N3)cc1,2.73
CCC(=O)N1CC(=O)N2[C@H](C1)[C@@H](c1ccc(-c3ccccc3F)cc1)[C@@H]2CO,-8.05*
N#C[C@@H]1[C@@H](c2ccc(C#Cc3ccccc3F)cc2)[C@H](CO)N1C(=O)C1CCC1,1.05
COCC(=O)N1CC(=O)N2[C@H](C1)[C@@H](c1ccc(-c3ccccc3F)cc1)[C@@H]2CO,-2.63
CN1C[C@H]2[C@@H](c3ccccc31)[C@H](CO)N2S(=O)(=O)c1ccccc1,0.196
O=C(NC1CCCC1)N1CCCCN2[C@H](C1)[C@H](c1ccc(-c3cncnc3)cc1)[C@@H]2CO,-0.856
COc1cccc(C#Cc2ccc([C@H]3[C@H]4CN(C(=O)c5ccncc5)CC(=O)N4[C@H]3CO)cc2)c1,-1.59
O=C(Nc1ccccc1F)N1CCCCN2[C@@H](CO)[C@H](c3ccc(-c4cccnc4)cc3)[C@@H]2C1,-0.202
CCS(=O)(=O)N1CC(=O)N2[C@H](CO)[C@@H](c3ccc(C#CC4CCCC4)cc3)[C@H]2C1,4.87
COc1ccc2c3c([nH]c2c1)[C@H](CO)N(C(=O)Nc1ccc(F)cc1)CC31CCN(S(=O)(=O)c2cn(C)cn2)CC1,0.708
COc1ccccc1S(=O)(=O)N1C[C@@H]2N[C@H](C1)C2c1ccc(-c2ccc(F)cc2)cc1 (stereo partly drawn),3
COCCN(C[C@@H]1N[C@@H](CO)[C@H]1c1ccc(-c2cccc(F)c2)cc1)C(C)=O,-2.88
O=S(=O)(c1cccs1)N1CCCCN2[C@H](CO)[C@H](c3ccc(/C=C/c4ccccc4)cc3)[C@@H]2C1,-0.116
Cc1nn(C)cc1NC(=O)C[C@H]1CC[C@H]2[C@@H](COc3ccc(NC(=O)C4CCOCC4)cc3C(=O)N2C)O1,-1.1
CN(C)CC(=O)N1CCCCN2[C@H](CO)[C@H](c3ccc(-c4cccnc4)cc3)[C@H]2C1,1.85
COc1ccc(S(=O)(=O)N2CCCCN3[C@H](CO)[C@H](c4ccc(C#CC5CC5)cc4)[C@H]3C2)cc1,2.49
COCC(=O)N1[C@H](C#N)[C@@H](c2ccccc2-c2ccc(C)cc2)[C@@H]1CO,3.12
O=C(C1CC1)N1CC(=O)N2[C@H](CO)[C@@H](c3ccc(C#CC4CCCC4)cc3)[C@@H]2C1,1.19
COc1ccccc1C#Cc1ccc([C@@H]2[C@@H](CO)N(C(=O)C3CCC3)[C@H]2C#N)cc1,-4.23*
COCC(=O)N1[C@H](C#N)[C@H](c2ccc(C3=CCCCC3)cc2)[C@H]1CO,1.54
COc1ccccc1NC(=O)N1CCCCN2[C@H](CO)[C@@H](c3ccc(C#Cc4ccccc4)cc3)[C@H]2C1,-2.74
O=C(Cc1ccccc1)N1CC(=O)N2[C@H](C1)[C@H](c1ccc(C#CCc3ccccc3)cc1)[C@@H]2CO,-3.58*
SMILES,IDE exosite FP
O=C(C[C@H]1CC[C@@H]2[C@H](COC[C@H](O)CN2C(=O)Cc2ccccc2)O1)NC1Cc2ccccc2C1,-0.663
O=C(c1cccc(F)c1)N1CC(=O)N2[C@H](CO)[C@H](c3ccc(/C=C/c4ccccc4)cc3)[C@@H]2C1,-2.7
O=C(CN1CCOCC1)N1CC(=O)N2[C@@H](CO)[C@H](c3ccc(/C=C/c4ccccc4)cc3)[C@@H]2C1,-8.18*
CC(C)C#Cc1ccc([C@@H]2[C@@H](CO)N3C(=O)CN(C(=O)Cc4cccnc4)C[C@H]23)cc1,4.88
CCC(=O)N1CCCCN2[C@H](CO)[C@@H](c3ccc(C#Cc4cccnc4)cc3)[C@H]2C1,-2.39
COc1ccc2c3c(n(C)c2c1)[C@H](CO)N(C(=O)Nc1ccc(F)cc1)CC31CCN(C(=O)c2ccc3c(c2)OCO3)CC1,-0.317
CN1C(=O)c2cc(NC(=O)Cc3cccs3)ccc2OC[C@H]2O[C@H](CC(=O)NCCCN3CCOCC3)CC[C@H]21,0.683
CO[C@H]1CN(C)C(=O)c2cc(NC(=O)c3cnccn3)ccc2OC[C@@H](C)NC[C@@H]1C,2
COc1cccc(C#Cc2ccc([C@H]3[C@@H](CO)N4C(=O)CN(C(=O)c5ccccc5)C[C@@H]34)cc2)c1,0.742
CCCC#Cc1ccc([C@@H]2[C@@H](CO)N3C(=O)CN(C(=O)Cc4cccnc4)C[C@H]23)cc1,2.29
CN(C)C(=O)c1cccc(-c2ccc([C@@H]3[C@@H](CO)N4C(=O)CN(C(=O)Cc5ccccc5)C[C@@H]34)cc2)c1,3.68
CC(C)C#Cc1ccc([C@H]2[C@H]3CN(C(=O)c4ccc5c(c4)OCO5)CC(=O)N3[C@H]2CO)cc1,-0.204
COc1cccc(C#Cc2ccc([C@@H]3[C@@H](CO)N(C(=O)C4CCOCC4)[C@H]3C#N)cc2)c1,-1.05
COc1cccc(-c2ccc([C@@H]3[C@H](CO)N4CCCCN(S(=O)(=O)c5cn(C)cn5)C[C@@H]34)cc2)c1,-10.7*
CC(C)CC#Cc1ccc([C@@H]2[C@@H](CO)N3CCCCN(C(=O)NC4CCCC4)C[C@@H]23)cc1,1.76
Cc1ccccc1-c1ccc([C@@H]2[C@@H](CO)N3CCCCN(C(=O)NC4CCCC4)C[C@H]23)cc1,-14.5*
CN1C(=O)c2cc(NC(=O)Nc3ccccc3Cl)ccc2OC[C@@H]2O[C@@H](CC(=O)O)CC[C@H]21,-0.858
COc1ccccc1C#Cc1ccc([C@@H]2[C@H](C#N)N(C(=O)C3CCCCC3)[C@H]2CO)cc1,-6.62*
N#C[C@@H]1[C@@H](c2ccc(C#Cc3ccccc3F)cc2)[C@H](CO)N1C(=O)C1CCCCC1,1.43
O=C(C1CCC1)N1CCCCN2[C@H](C1)[C@@H](c1ccc(C#CC3(O)CCCC3)cc1)[C@@H]2CO,-1.08
OC[C@@H]1[C@H](c2ccccc2)C2(CN(CCC(F)(F)F)C2)N1Cc1nccs1,0.0824
COc1cccc(-c2ccc([C@@H]3[C@@H](CO)N4CCCCN(S(=O)(=O)c5cn(C)cn5)C[C@@H]34)cc2)c1,-14.1*
C/C=C/c1ccc2c(c1)[C@H]1[C@H](CCN1S(=O)(=O)c1ccccc1F)[C@H](CO)N2,0.242
NCC[C@H]1CC[C@@H](NC(=O)Cc2ccncc2)[C@H](CO)O1,1.86
O=C(C1CCC1)N1CC(=O)N2[C@H](C1)[C@@H](c1ccc(C#Cc3cccc(F)c3)cc1)[C@@H]2CO,-1.26
SMILES,IDE exosite FP
O=C(Cc1ccccc1)N1CC(=O)N2[C@H](C1)[C@@H](c1ccc(C#CCc3ccccc3)cc1)[C@@H]2CO,-1.64
O=C(c1ccncc1)N1CC(=O)N2[C@H](C1)[C@@H](c1ccc(-c3ccccc3)cc1)[C@@H]2CO,-6.83*
COc1ccc(C#Cc2ccc([C@@H]3[C@H](CO)N4CCCCN(C(=O)Nc5ccccc5)C[C@@H]34)cc2)cc1,4.01
COc1ccc(NC(=O)Nc2cccc3c2O[C@@H](CN(C)Cc2ccc(C(=O)O)cc2)[C@H](C)CN([C@H](C)CO)C3=O)cc1,-0.98
O=C(C1CCC1)N1CC(=O)N2[C@H](CO)[C@H](c3ccc(C#Cc4cccc(F)c4)cc3)[C@@H]2C1,-2.8
CC(C)C#Cc1ccc([C@@H]2[C@@H](CO)N3C(=O)CN(C(=O)c4ccc5c(c4)OCO5)C[C@H]23)cc1,-0.355
O=C(c1ccncc1)N1CC(=O)N2[C@H](CO)[C@@H](c3ccc(/C=C/c4ccccc4)cc3)[C@H]2C1,-1.23
